Compound activity: PubChem BioAssay, National Center for Advancing Translational Sciences (NCATS)
Shown are actives, neighbours in structure and some others; about 2.3% of the full set was active somewhere.
Nrf2 block: blocks Nrf2 signaling. A549 ARE-Fluc reporter, luciferase luminescence, 18-24 h. AID 504444. hit rate 2.1% among 360,000. Potency, µM (titrated, usually from 46 µM), most hits filed as inhibitors; also: nearly all actives have a fitted effect of over 60% in size
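Concentration-response testing used A549 ARE_Fluc cells at 5000 cells/well. Following an 18-24 h compound incubation, viability was read by fluorescence (Ex 405/Em 525) and luciferase output by luminescence.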
A549 tox: counter-screen for Nrf2 inhibitors: cytotoxicity in A549 cells. Potency, µM (top dose mostly 46 µM), actives largely listed as inhibitors. hit rate 0.16% among 390,000. A549 ARE-Fluc cells, CellTiter-Fluor viability, 18-24 h. AID 504648
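A549 ARE-Fluc cells in 5% FBS OPTI-MEM, 5000 cells/well, rested 2 h then exposed to compounds in concentration-response for 18-24 h at 37 °C. Viability by CellTiter-Fluor fluorescence (Ex 405/Em 525) after 30 min; luciferase luminescence (BugLite, 15 min, RT) read afterwards.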
Nrf2 ARE act: Nrf2 pathway activation; AREc32 ARE-luciferase reporter (MCF7-derived line), luminescence, 24 h; Potency, µM (titrated, usually from 46.1 µM), hits mostly activators; hit rate 0.31% among 410,000; also: nearly all actives have a fitted effect of over 65% in size
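ARE activation measured as luciferase luminescence (Steady-Glo, 30 min RT) in AREc32_Fluc cells after 24 hr compound exposure at 37 deg C, 5% CO2; cells seeded overnight at 1000/well in OPTI-MEM, 5% FBS.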
IL-2 act: activators of IL-2; activation, % (series mostly up to about 46 µM); hit rate 0.065% among 360,000; AID 652025; IL-2 activation reporter assay, cell-based qHTS; stimulated with anti-CD3/CD4/CD28 beads; in transgenic mouse T cells; in the data active = activation above about 50%; inconclusive = mostly about 30% to 49%
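Unstimulated transgenic mouse T cells, 750 per well, received compound and, after 60 minutes, anti-CD3/anti-CD4 bead plus anti-CD28 stimulation. EGFP and DsRed were quantified after 18 hours.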
A number is an active result; n = inactive; u = inconclusive; x = not tested or not shown; [ ] = dose if it differs, or a comment. Unless noted, calls follow the shape of the dose curve; as a rule, active = well fitted curve in the direction sought with a large enough effect; inconclusive = small, poorly fitted or top-dose-only effect, or another doubt; inactive = no such curve, though single readings can be large; an effect the other way counts as inactive or inconclusive.

SMILES	Nrf2 block	A549 tox	Nrf2 ARE act	IL-2 act
Cc1ccc(Cl)cc1N1CCN(C(=O)Cn2nc(C)n3c(cc4sccc43)c2=O)CC1	u	n	n	x
CCN(CC)C(=O)CSc1nc2cc3c(cc2c(=O)n1Cc1ccc(C(=O)NCCc2ccc(OC)c(OC)c2)cc1)OCO3	x	n	n	x
Nc1ccccc1C=C1Cc2ccccc2C1=O	u	n	2.8µM	n
O=C(Nc1ccc(F)cc1F)N1CCN(c2ncccn2)CC1	n	n	n	n
Cc1oc2c(c1C(=O)N1CCC(C)CC1)C(=O)c1ccccc1C2=O	26µM	u	n	n
COc1ccccc1OC(C)C(=O)N1CCN(CCc2ccccn2)CC1 (configuration not stated)	n	n	n	x
CC(C)C(=O)NC(c1cccs1)c1cc([N+](=O)[O-])c2cccnc2c1O (configuration not stated)	21µM	u	n	n
CCC(=O)N(CCC(Cc1ccccc1)c1ccco1)Cc1ccco1 (configuration not stated)	16µM	n	n	n
Clc1ccc(CNc2cc(-c3ccccc3)nc3nncn23)cc1	n	n	n	x
O=C1CCc2cc([S+](=O)([O-])Nc3ccc(N[S+](=O)([O-])c4ccc5c(c4)CCC(=O)N5)cc3)ccc2N1	n	n	x	x
O=S(=O)(c1ccc(NC(=S)NCc2cccnc2)cc1)N1CCCCC1	23µM	n	n	n
OCCNc1nc(-c2cccs2)nc2ccccc12	n	n	x	x
S=c1[nH]nc(-c2ccco2)n1/N=C/c1cccc(Cl)c1	n	n	12.6µM	n
CC(C)OC(=O)c1ccc(NCc2cc(O)ccc2O)cc1	n	n	13µM	n
CC1(C)CC(=O)C(C=Nc2ccccc2C(=O)O)=C(O)C1	n	n	n	n
Nc1c(C(=O)NCc2ccccc2)nnn1Cc1cccc(Br)c1	u	n	n	x
COC(=O)c1ccccc1NC(=O)C1=CC(c2cccs2)=NS(=O)(=O)N1C	u	n	n	n
CC(=O)Nc1ccc(S(=O)(=O)Oc2ccc(C(=S)N3CCCCC3)cc2)cc1	21µM	n	n	n
O=C(C1CCCN(S(=O)(=O)c2ccc(Br)s2)C1)N1CCN(c2ccccc2)CC1 (configuration not stated)	16.4µM	n	n	n
CCCCNc1c(-c2ccc(OC)c(SC3CCCCC3)c2)nc2ccc(C)cn12	18.4µM	u	n	n
COc1ccccc1/C=C1\Cc2ccccc2C1=O	n	n	n	n
O=C(Nc1ccc(N2CCN(Cc3ccccc3F)CC2)cc1)c1ccccc1[N+](=O)[O-]	n	n	n	n
CCn1nc([N+](=O)[O-])c(C(C#N)c2nc3ccccc3n2C)c(Cl)c1=O (configuration not stated)	n	n	u	n
NC(=S)n1[nH]c(-c2ccc([N+](=O)[O-])cc2)c(N=Nc2ccc(Cl)cc2)c1=O	5.2µM	u	n[9.22 µM]	n
C=CCN1C(=O)C(CC(=O)Nc2ccc(OCCC)cc2)N(CCCN2CCN(Cc3ccccc3)CC2)C1=S (configuration not stated)	18.4µM	u	n	n
SMILES	Nrf2 block	A549 tox	Nrf2 ARE act	IL-2 act
Cc1ccc(S(=O)(=O)N2CC(O)C[C@H]2C(=O)OCC(=O)N2CCN(c3ccc(F)cc3)CC2)cc1C (some centres not stated)	16µM	n	n	n
COc1ccccc1C1=Nn2c(nnc2-c2ccccc2O)SC1	n	n	x	x
COc1ccc(C(=O)C2CCN(C(=S)NCCc3ccc(OC)c(OC)c3)CC2)cc1	16µM	n	n	n
O=C(CSC1=Nc2ccccc2C2=NC(CCC(=O)NC3CCCCC3)C(=O)N12)Nc1cccc(C(F)(F)F)c1 (configuration not stated)	11.6µM	u	n	x
COc1ccc(-c2noc(CSc3nnc(Cc4ccccc4)n3-c3cccc(C)c3)n2)cc1	23µM	u	n	x
O=C(Nc1cccc([N+](=O)[O-])c1)c1[nH]ncc1Cl	u	n	5µM	n
COc1cccc(-c2cc(C(=O)Nc3ccc(Br)c(C)c3)[nH]n2)c1	n	n	n	x
Cc1cc2c(s1)c1cnn(Cc3ccc(C(C)(C)C)cc3)c(=O)c1n2C	n	n	x	x
COc1cc(-c2ccno2)ccc1S(=O)(=O)N1CCN(c2ccc(F)cc2)CC1	x	n	n	x
O=C(Nc1ccc(S(=O)(=O)N2CCN(Cc3ccccc3)CC2)cc1)c1cnccn1	4.1µM	n	n	n
O=C1C2CC=CCC2C(=O)N1c1ccc(Cc2ccncc2)cc1 (configuration not stated)	9.2µM	n	n	n
COc1cc2ncnc(NCCc3ccccc3)c2cc1OC	23µM	n	n	n
Cc1ccc([N+](=O)[O-])cc1N(CC(=O)NC1CCCC1)S(C)(=O)=O	n	n	n	n
Cc1ccc(NC(=O)/C(C#N)=C/c2cc(C)n(-c3ccc(N4CCOCC4)c([N+](=O)[O-])c3)c2C)c(C)c1	u	n	n	n
CC(=O)c1nn(-c2ccc(OC(F)(F)F)cc2)nc1Nc1ccc(Cl)cc1	n	n	n	x
C=CCNC1=C(Cl)C(=O)c2ccccc2C1=O	16µM	u	u	n
Cc1cccc(-c2nnc(-c3cccc(NC(=O)Cc4cccs4)c3)o2)c1	20.6µM	u	n	n
O=C(CNc1ccc(Br)cc1)Nc1cccc(S(=O)(=O)N2CCCC2)c1	20.6µM	u	n	n
CCOc1ccccc1NC(=O)Cn1ccn(Cc2ccc(C)cc2)c(=O)c1=O	n	n	n	x
COc1ccc(Br)cc1CNC(=O)c1cc(=O)[nH]c2ccc(S(=O)(=O)N3CCCCC3C)cc12 (configuration not stated)	x	n	n	x
CN(C)S(=O)(=O)c1cccc(NC(=O)CNc2cccc(S(=O)(=O)N3CCCCC3)c2)c1	x	x	n	n
Cc1csc(NC(=O)c2cc(C)nc3ccccc23)n1	n	n	n	n
CCCn1nc([N+](=O)[O-])c(C(C#N)c2nc3ccccc3s2)c(Cl)c1=O (configuration not stated)	u	13µM	u	n
Oc1ccc(CNc2ccc(F)cc2F)c2cccnc12	10µM	n	x	x
Cc1ccccc1NC(=O)c1c(C)oc2ccc(O)c(CN3CCC(C)CC3)c12	n	n	n	x
SMILES	Nrf2 block	A549 tox	Nrf2 ARE act	IL-2 act
CC1(C)CC(=O)c2cc(N=C/C(C(=O)c3ccccc3)=C(\O)c3ccccc3)c(=O)oc2C1	n	n	11µM	n
COc1ccc(-c2nc(N3CCN(S(=O)(=O)c4ccc(F)cc4)CC3)c3ccccc3n2)cc1	n	n	x	x
O=C(CSc1nc2ccccc2s1)N/N=C/c1ccc(C(=O)O)cc1	u	n	n	n
O=C1CN=C(Nc2cccc(C(F)(F)F)c2)N1C1CCCC1	14.6µM	n	n	n
Cc1cc(-c2ccc(C(C)C)c(S(=O)(=O)N3CCOc4ccccc43)c2)on1	20.6µM	n	n	n
O=C(/C=C/c1ccccc1)Nc1ccc(CN2CCOCC2)cc1	n	n	n	n
Cn1c(=O)n(C)c2cc([N+](=O)[O-])c(N3CCN(C(=O)c4ccccc4Cl)CC3)cc21	u	n	n	n
O=C(CSc1nc2nn(-c3ccccc3)c(=O)c-2c2n1CCCCC2)Nc1ccc(F)c(F)c1	18µM	u	n	n
CCc1ccc2oc(-c3cc(N)ccc3O)nc2c1	u	n	4.47µM	n
COc1ccc(C2Nc3ccccc3C(=O)N2Cc2ccccc2)cc1COc1ccc([N+](=O)[O-])c(C)c1 (configuration not stated)	n	n	x	x
CC(C)(C)c1ccc(-n2ncc3c2CCCC3NC(=O)CN2CCOC2=O)cc1 (configuration not stated)	u	n	n	n
O=c1oc2cc(O)ccc2s1	13µM	n	u	n
